A short description of assay [1]: ACEA_ER_AUC_viability: ACEA Biosciences xCELLigence Real-Time Cell Analysis on Estrogen Receptor Agonism for Viability (AID 2283782).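 Further: hit means loss of impedance signal meaning reduced cell growth or viability.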 The method in brief: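 Continuous-exposure impedance cell analysis uses T-47D cells in charcoal-stripped serum, eight 1:4 dilutions topping at 100 uM final, biological duplicate. Area under the growth curve at 80 h is fitted against DMSO baseline.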

Assay [2] in a line: ATG_M_06_XSP2: Attagene TRANS-FACTORIAL Multi-Species (XSP2) HepG2 Assay for M06 Transcription Factor (Internal Marker) (AID 2283811).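 Further: internal background marker reporter mRNA measured by RT-PCR and capillary electrophoresis; hits are increases in signal above the DMSO baseline.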 The method in brief:
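Cells of the human liver line HepG2 carried transfected reporter transcription units and were treated for 24 h. Induced reporter transcripts were detected by fluorescence after RT-PCR and capillary electrophoresis, with activity fitted in the gain direction against DMSO.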

Assay [3] deals with turtle Estrogen Receptor (ERa), gene 101933533. Kind of assay: ATG_trERa_XSP2: Attagene TRANS-FACTORIAL Multi-Species (XSP2) HepG2 Assay for turtle Estrogen Receptor (ERa) (AID 2283812).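 Further: actives raise reporter signal above DMSO so AC50 reflects agonist activity.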 The method in brief:
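Readout is reporter mRNA quantified by RT-PCR with capillary electrophoresis after 24 h compound exposure, increase relative to DMSO. Uses transiently transfected human HepG2 liver cells carrying a chimeric turtle ERa-Gal4 receptor driving GAL4-UAS reporters.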

The target of assay [4] is Estrogen receptor beta (Homo sapiens) (UniProt Q92731). Kind of assay: ATG_hERb_XSP2: Attagene TRANS-FACTORIAL Multi-Species (XSP2) HepG2 Assay for human Estrogen Receptor (ERb) (AID 2283813).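 Further: actives raise reporter mRNA above DMSO so AC50 reflects agonist induction.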 Put shortly:
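Transient TRANS reporter system in HepG2: after 24 h of chemical, RNA is reverse-transcribed, reporter cDNA amplified, FAM-labelled and sized by capillary electrophoresis. Induction of the human ERb-Gal4 reporter is measured relative to DMSO.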

Assay [5] is described as follows: STM_H9_NormalizedViability: Cytotoxicity Assessment at 120 hours in the Stemina devTOX quickPredict H9 human embryonic stem cell (hESC)-based Assay (AID 2283784). Put shortly:
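Viability endpoint: background-corrected CellTiter-Fluor RFU expressed relative to the 0.1% DMSO mean on each plate. Undifferentiated H9 cells were treated with daily re-dosing and media change, and loss of signal was fitted.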

For assay [6], the target named is AR (gene 367) (UniProt P10275). Kind of assay: ACEA_AR_agonist_80hr: ACEA Biosciences xCELLigence Real-Time Cell Analysis on Androgen Receptor Agonism for Proliferation (AID 2283783).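 Further: hits increase impedance growth signal above DMSO baseline.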 Put shortly:
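Real-time cell-growth kinetics were recorded by electrode impedance in 22Rv1 cells exposed to test chemicals up to 100 uM final; the 80 h timepoint served as the readout, fitted upward relative to DMSO controls, in biological duplicate.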

Assay [7] addresses AR (gene 367) (UniProt P10275). Kind of assay: ACEA_AR_antagonist_80hr: ACEA Biosciences xCELLigence Real-Time Cell Analysis on Androgen Receptor Antagonism for Proliferation (AID 2283787).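 Further: 22Rv1 human prostate cancer cells with growth followed by electrical impedance; hits lower the impedance growth signal relative to DMSO.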 The method in brief: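 Using 22Rv1 cells held in assay medium, we dosed compounds (100 uM maximum final, 1:4 serial, eight points, 0.5% DMSO at top) and recorded cell-electrode impedance; the 80 hr timepoint was analyzed against DMSO.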

Values joined by “and” are separate entries in the source; they are usually repeats but may differ in a detail not shown here. Equal entries are not always repeated. Results filed as inconclusive are left out. Where a structure was tested more than once in an assay, its records may differ in their call. Active and inactive are the calls of the source. How the source made its calls: active means hit-call score of the fitted dose curve at least 0.9, where 1 is the maximum; inconclusive means response in the unintended direction; inactive means score below 0.9.

Chain of AR (gene 367) (P10275 whole entry, looked up): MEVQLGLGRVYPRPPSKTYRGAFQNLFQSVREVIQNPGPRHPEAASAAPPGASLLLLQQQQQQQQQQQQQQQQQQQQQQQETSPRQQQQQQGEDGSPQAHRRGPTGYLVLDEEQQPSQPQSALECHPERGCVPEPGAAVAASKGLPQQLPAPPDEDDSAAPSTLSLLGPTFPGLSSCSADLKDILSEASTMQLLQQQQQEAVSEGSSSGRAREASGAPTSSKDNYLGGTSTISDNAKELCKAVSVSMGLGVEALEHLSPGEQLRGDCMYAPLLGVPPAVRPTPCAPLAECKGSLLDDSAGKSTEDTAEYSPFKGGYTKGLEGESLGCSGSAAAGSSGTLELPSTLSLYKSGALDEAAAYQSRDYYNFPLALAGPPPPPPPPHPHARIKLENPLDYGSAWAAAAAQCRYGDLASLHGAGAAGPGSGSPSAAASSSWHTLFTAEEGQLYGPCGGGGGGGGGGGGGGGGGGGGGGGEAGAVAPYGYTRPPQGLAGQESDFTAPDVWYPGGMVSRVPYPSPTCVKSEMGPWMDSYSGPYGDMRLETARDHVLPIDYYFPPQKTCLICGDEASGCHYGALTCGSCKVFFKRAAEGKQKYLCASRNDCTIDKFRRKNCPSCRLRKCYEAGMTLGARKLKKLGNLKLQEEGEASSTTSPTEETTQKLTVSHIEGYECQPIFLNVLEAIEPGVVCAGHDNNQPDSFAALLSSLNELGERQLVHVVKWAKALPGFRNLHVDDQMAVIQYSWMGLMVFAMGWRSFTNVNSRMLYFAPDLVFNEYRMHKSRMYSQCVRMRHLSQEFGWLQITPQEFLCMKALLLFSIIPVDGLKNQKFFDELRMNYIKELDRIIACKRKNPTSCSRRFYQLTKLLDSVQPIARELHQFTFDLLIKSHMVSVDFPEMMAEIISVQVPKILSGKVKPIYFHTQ
Chain of Estrogen receptor beta (Homo sapiens) (Q92731 whole entry, looked up, the tested form may be a part): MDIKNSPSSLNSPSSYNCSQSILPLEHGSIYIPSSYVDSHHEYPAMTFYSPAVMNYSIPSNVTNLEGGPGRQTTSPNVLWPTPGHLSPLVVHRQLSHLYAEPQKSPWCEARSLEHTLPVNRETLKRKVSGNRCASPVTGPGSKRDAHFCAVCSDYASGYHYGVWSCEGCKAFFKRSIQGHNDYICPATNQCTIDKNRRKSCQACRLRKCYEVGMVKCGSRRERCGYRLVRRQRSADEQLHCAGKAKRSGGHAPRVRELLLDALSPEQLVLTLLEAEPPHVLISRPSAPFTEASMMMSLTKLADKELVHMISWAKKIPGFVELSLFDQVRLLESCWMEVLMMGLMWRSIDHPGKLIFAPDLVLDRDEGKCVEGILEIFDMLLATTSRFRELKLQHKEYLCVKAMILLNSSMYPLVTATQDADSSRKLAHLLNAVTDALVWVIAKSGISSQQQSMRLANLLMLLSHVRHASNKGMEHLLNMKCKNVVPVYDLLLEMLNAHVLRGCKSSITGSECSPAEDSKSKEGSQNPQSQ

Regarding `Cc1cc(=O)oc2cc(N(C)C)ccc12`, the result in assay [1], in assay [2], in assay [3] and in assay [4] was inactive. Further, the AC50 (usually the concentration giving half of the maximal activity seen) in assay [3] was 49.9 µM (active).
Take `C=Cc1ccc(C)cc1`: in assay [1], the call was inactive.
For the compound `CS(=O)(=O)OCCCCOS(C)(=O)=O`, the result in assay [1] was inactive. In addition, in assay [5], the AC50 is 23.6 µM (active).
For `NCC1CCCC(CN)C1` (centres undefined), the call in assay [1] was inactive.
On the same count and under the same terms, the result for `NC(=S)NNC(N)=S` reads “inactive”.
Turning to `C=CCN(CC=C)CC=C`, the AC50 in assay [1] was 61.2 µM (active).
In the case of `CC(C)=CCCC(C)CC(=O)O` (centres undefined), in assay [1], the compound was classed as inactive.
Consider `C[C@H]1O[C@@H](O[C@H]2[C@@H](O)C[C@H](O[C@H]3[C@@H](O)C[C@H](O[C@H]4CC[C@@]5(C)[C@H](CC[C@@H]6[C@@H]5C[C@@H](O)[C@]5(C)[C@@H](C7=CC(=O)OC7)CC[C@]65O)C4)O[C@@H]3C)O[C@@H]2C)C[C@H](O)[C@@H]1O`, for which the figures for the concentration at half-maximal activity (AC50) (in assay [1]; with AR (gene 367) [7]) were 0.0803 µM (active) and 0.00928 µM (active), respectively. Also, in the assay with AR (gene 367) [6], the result was inactive.
On to `CCc1ccc(O)cc1`, for which the call (in assay [1]; with AR (gene 367) [7]) was inactive.
For `Clc1ccc(C(c2ccccc2Cl)C(Cl)Cl)cc1` (centres undefined), the concentration at half-maximal activity (AC50) was 29.2 µM (active) in assay [1]; 1.29 µM (active) and 8.5 µM (active) in assay [3]; 3.01 µM (active) and 5.58 µM (active) in assay [4]. For the same compound, the call in assay [2] was inactive.
For `CCCCCCCCSCCO`, the AC50 in assay [1] is 70.5 µM (active). For the same compound, the outcome with AR (gene 367) [6] and in the assay with AR (gene 367) [7] was inactive.
With `CC(C)=CCCC(C)CCOC=O` (centres undefined), the AC50 in assay [1] is 50 µM (active).
As to `CCCCC1CCC(O)CC1` (centres undefined), the call (in assay [1]; with AR (gene 367) [7]) was inactive.
In the case of `CCCCCCCCC=CCCCCCCCC1=NCCN1CCO`, the AC50 in assay [1] is 10.9 µM (active). In addition, the outcome with AR (gene 367) [6] and in the assay with AR (gene 367) [7] was inactive.
Regarding `CCOC(=O)[C@@H](C)Oc1ccc(Oc2nc3ccc(Cl)cc3o2)cc1`, the half-maximal activity concentration (AC50) with AR (gene 367) [7] was 3.55 µM (active).
With `O=c1c(O)c(-c2ccc(O)cc2)oc2cc(O)cc(O)c12`, the compound was classed as inactive in assay [2]. The half-maximal activity concentration (AC50) in assay [3] was 2.27 µM (active) and 1.08 µM (active).
Turning to `Nc1ccc(N)c2c1C(=O)c1ccccc1C2=O`, in assay [1], the compound was classed as inactive. Moreover, the concentration at half-maximal activity (AC50) with AR (gene 367) [7] is 16.6 µM (active).
For the compound `ON=C1CCCCC1`, in assay [1], the compound was called inactive.
On to `CCOC(=O)CN`, for which the result in assay [1] was inactive.
Regarding `CC(C)CCCCCCc1ccc(OCCOCCO)cc1`, the outcome (in assay [1]; with AR (gene 367) [6]; in the assay with AR (gene 367) [7]) was inactive.
Turning to `OCc1cccc(Oc2ccccc2)c1`, the compound was called inactive (in the assay with AR (gene 367) [6]; in assay [2]). The AC50 in assay [3] is 17.1 µM (active) and 11.5 µM (active); in assay [4], 26.9 µM (active) and 8.78 µM (active).
Consider `O=P(O)(O)O`, for which, in assay [1], the compound was classed as inactive.
Regarding `CC(C=O)Cc1ccc(C(C)(C)C)cc1` (centres undefined), in the assay with AR (gene 367) [7], the call was inactive.
As for `BrCc1cccc(Oc2ccccc2)c1`, the compound was classed as inactive (in assay [1]; in the assay with AR (gene 367) [7]; in assay [2]). Also, the half-maximal activity concentration (AC50) was 15.9 µM (active) and 18.2 µM (active) in assay [3]; 21.3 µM (active) and 7.91 µM (active) in assay [4].
On to `CC(=O)O[C@@H]1CC2CCC1(C)C2(C)C` (some centres undefined), for which the outcome (in assay [1]; in the assay with AR (gene 367) [7]) was inactive.
Turning to `COCCOCCOCCO`, the outcome in assay [1] was inactive.
Turning to `CCc1cc(Cc2cc(CC)cc(C(C)(C)C)c2O)c(O)c(C(C)(C)C)c1`, the AC50 in assay [1] is 11.7 µM (active); with AR (gene 367) [7] it was 24.1 µM (active).
For the compound `Oc1ccc2cc(SSc3ccc4cc(O)ccc4c3)ccc2c1`, the concentration at half-maximal activity (AC50) in assay [1] was 87.1 µM (active); in assay [3] it was 1.07 µM (active). Also, the compound was called inactive in assay [2] and in assay [3].
Regarding `COC(C)(C)CC(C)=O`, the outcome in assay [1] was inactive.
Take `CC(=O)O[C@H]1C[C@@H]2CC[C@@]1(C)C2(C)C`: the result (in assay [1]; in the assay with AR (gene 367) [6]; in the assay with AR (gene 367) [7]) was inactive.
